The values below come from PubChem BioAssay (NCATS).

Experiment [1] in a line: Primary qHTS for small molecule stabilizers of the endoplasmic reticulum resident proteome: Secreted ER Calcium Modulated Protein (SERCaMP) assay (AID 1508630). The procedure, abridged:
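GLuc-SERCaMP-expressing SH-SY5Y cells, pretreated 16 h with compound, are challenged with thapsigargin to empty ER calcium stores; after 4 h, coelenterazine is added directly to the medium and luminescence is imaged.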

The target in experiment [2] is Cytochrome P450 2C9 (Homo sapiens) (UniProt P11712). Briefly: Cytochrome P450 family 2 subfamily C member 9 (CYP2C9) small molecule antagonists: luciferase biochemical (cell-free) qHTS assay (AID 1645842; active means well fitted curve in the direction sought with a large enough effect in the repeat runs; an effect the other way counts as inactive or inconclusive; further: nearly all actives have a fitted effect of over 55% in size; further: potency means the concentration at half of the fitted maximal effect). In outline:
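Luminescence, after 20 min with luciferin detection reagent, reflected CYP2C9 turnover during a 1 h NADPH-driven reaction at 37C. Enzyme-substrate mix contained 0.4% bovine serum albumin and was preincubated with compound 10 min at room temperature.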
(Quantitative high-throughput screening tests each substance at several concentrations.)

Experiment [3] in a line: Primary qHTS for inhibitors of nuclear receptor binding SET domain protein 2 (NSD2) in an isogenic RCH-ACV NSD2 p.E1099K mutant (9B) (AID 1645876). Further: nearly all actives have a fitted effect of over 70% in size. Further: potency means the concentration at half of the fitted maximal effect.
Experiment [4] can be described thus: Primary qHTS for inhibitors of nuclear receptor binding SET domain protein 2 (NSD2) in an RCH-ACV wild type WT cells (2C) (AID 1645877). Further: nearly all actives have a fitted effect of over 70% in size. Further: potency means the concentration at half of the fitted maximal effect.
Experiment [5] deals with N-terminal Xaa-Pro-Lys N-methyltransferase 1 (Homo sapiens) (UniProt Q9BV86). Briefly: Confirmatory qHTS for Inhibitors of N-terminal methyltransferase 1 (NTMT1): MTaseGlo Assay (AID 1645874). Further: potency means the concentration at half of the fitted maximal effect; nearly all actives have a fitted effect of over 65% in size. In outline: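 Luminescent MTase-Glo read-out of SAH. 125 nM NTMT1, 100 uM SAM, 1 uM SPKRIA substrate, 30 min RT reaction after 15 min compound preincubation. Normalized to no-enzyme and DMSO controls; Hill fit.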

The target in experiment [6] is Cytochrome P450 2D6 (Homo sapiens) (UniProt P10635). Briefly: Cytochrome P450 family 2 subfamily D member 6 (CYP2D6) small molecule antagonists: luciferase biochemical (cell-free) qHTS assay (AID 1645840; active means well fitted curve in the direction sought with a large enough effect in the repeat runs; an effect the other way counts as inactive or inconclusive; further: nearly all actives have a fitted effect of over 55% in size; further: potency means the concentration at half of the fitted maximal effect). The procedure, abridged: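 P450-Glo luminescent screen: recombinant CYP2D6 enzyme–proluciferin substrate mix preincubated with compound 10 min at room temperature, then NADPH regeneration added for 1 h at room temperature. Detection reagent added for 20 min; luciferin light read as relative luminescence units.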

Values joined by “and” are separate entries in the source; they are usually repeats but may differ in a detail not shown here. Equal values may be shown once. Inconclusive results are not listed. Active and inactive are the calls of the source. Unless noted, the call rests on the fitted dose curve; in most records, active means well fitted curve in the direction sought with a large enough effect; inconclusive means small, poorly fitted or top-dose-only effect, or another doubt; inactive means no such curve, though single readings can be large; an effect the other way counts as inactive or inconclusive.

Sequence of Cytochrome P450 2C9 (Homo sapiens) (P11712 whole entry, looked up): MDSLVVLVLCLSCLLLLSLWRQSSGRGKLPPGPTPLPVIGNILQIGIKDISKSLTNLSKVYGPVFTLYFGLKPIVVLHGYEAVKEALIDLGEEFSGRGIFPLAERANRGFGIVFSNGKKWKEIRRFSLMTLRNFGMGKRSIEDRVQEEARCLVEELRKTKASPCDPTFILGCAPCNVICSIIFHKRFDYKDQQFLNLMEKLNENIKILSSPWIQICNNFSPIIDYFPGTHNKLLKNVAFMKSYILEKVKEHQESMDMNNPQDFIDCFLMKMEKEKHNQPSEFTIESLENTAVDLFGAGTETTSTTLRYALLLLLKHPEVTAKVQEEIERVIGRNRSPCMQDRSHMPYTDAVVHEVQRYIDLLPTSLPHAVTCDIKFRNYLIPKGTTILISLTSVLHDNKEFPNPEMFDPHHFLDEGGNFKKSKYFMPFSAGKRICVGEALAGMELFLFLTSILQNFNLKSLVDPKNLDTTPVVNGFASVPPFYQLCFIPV
Sequence of Cytochrome P450 2D6 (Homo sapiens) (P10635 whole entry, looked up): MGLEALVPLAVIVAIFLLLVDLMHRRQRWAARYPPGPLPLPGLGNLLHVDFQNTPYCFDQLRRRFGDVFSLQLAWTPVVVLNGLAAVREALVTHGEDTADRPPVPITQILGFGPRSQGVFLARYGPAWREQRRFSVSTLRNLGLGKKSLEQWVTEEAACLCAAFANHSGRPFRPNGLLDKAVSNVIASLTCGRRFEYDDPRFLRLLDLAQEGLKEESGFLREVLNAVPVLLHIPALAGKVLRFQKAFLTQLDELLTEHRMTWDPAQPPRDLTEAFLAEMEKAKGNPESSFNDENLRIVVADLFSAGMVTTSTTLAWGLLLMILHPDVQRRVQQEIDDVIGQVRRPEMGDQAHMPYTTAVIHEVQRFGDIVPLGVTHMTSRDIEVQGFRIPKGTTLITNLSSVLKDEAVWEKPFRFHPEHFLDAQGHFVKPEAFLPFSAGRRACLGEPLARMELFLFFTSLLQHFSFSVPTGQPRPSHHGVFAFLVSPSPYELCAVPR
Sequence of N-terminal Xaa-Pro-Lys N-methyltransferase 1 (Homo sapiens) (Q9BV86 whole entry, looked up): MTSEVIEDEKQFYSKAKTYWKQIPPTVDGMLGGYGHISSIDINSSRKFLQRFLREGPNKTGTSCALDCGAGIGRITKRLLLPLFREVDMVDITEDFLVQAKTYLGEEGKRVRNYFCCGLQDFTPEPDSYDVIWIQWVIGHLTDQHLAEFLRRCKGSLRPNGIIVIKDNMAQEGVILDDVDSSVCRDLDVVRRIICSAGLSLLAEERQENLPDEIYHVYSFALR

In the case of `NC(=O)c1cccc2cn(-c3ccc([C@@H]4CCCNC4)cc3)nc12`, the Potency result in experiment [1] and in experiment [2] was “inactive” each time. In addition, the Potency in experiment [3] was 4.59 µM (active) and 2.63 µM (active); in experiment [4], 2.9 µM (active) and 2.35 µM (active).

Consider `COc1cc(C(=O)NS(=O)(=O)c2ccccc2C)ccc1Cc1cn(C)c2ccc(NC(=O)OC3CCCC3)cc12`, for which the Potency result in experiment [1], in experiment [3] and in experiment [4] was “inactive” in each case. Moreover, the Potency in experiment [2] was 13.8 µM (active).

In the case of `Cc1ccc(CN2CCNCC2)cc1NC(=O)CNc1ccc(F)c(F)c1`, the Potency result in experiment [1], in experiment [2], in experiment [3] and in experiment [4] was “inactive” throughout.

Regarding `O=C(NCCCNc1nc(Nc2cccc(NC(=O)N3CCCC3)c2)ncc1I)c1cccs1`, in experiment [1], the Potency entry is “inactive”. The Potency in experiment [5] was 6.76 µM (active); in experiment [3], 5.8 µM (active) and 1.48 µM (active); in experiment [4] it was 5.8 µM (active).

Take `Cc1cc(CN2CCN(c3c(Br)cnc4nc(-c5ccc(N6CCN(C)CC6)cc5)[nH]c34)CC2)no1`: the Potency result in experiment [1] is “inactive”. The Potency was 9.52 µM (active) in experiment [2]; 205 nM (active) and 468 nM (active) in experiment [3]; 145 nM (active) and 296 nM (active) in experiment [4].

For `CN1CCC(CNc2ccc3ncc(-c4cccc(OC(F)(F)F)c4)n3n2)CC1`, in experiment [1], the Potency result was “inactive”. Besides, the Potency in experiment [6] is 2.39 µM (active); in experiment [3] it was 2.58 µM (active) and 4.68 µM (active); in experiment [4], 2.05 µM (active) and 3.32 µM (active).

In the case of `Clc1cccc(-c2nnnn2Cc2cccnc2)c1Cl`, the Potency result in experiment [1], in experiment [6], in experiment [3] and in experiment [4] was “inactive” in each case.

For `CC1COC2(CCN(c3nc(=O)c4cc(C(F)(F)F)cc([N+](=O)[O-])c4s3)CC2)O1` (configuration not stated), the Potency entry in experiment [1], in experiment [2], in experiment [3] and in experiment [4] was “inactive” in each case.
